target: PUM1 PUF domain R4-TPG (Homo sapiens, UniProt Q14671 828-1176, N971T;H972P;Q975G); test: yeast three-hybrid, YBZ-1, SC-Leu-His + 0.5 mM 3-AT, 4 days; conditions: tags: N-Gal4 AD-HA kept; label: inside an RPR1-promoter hybrid RNA with tandem MS2 sites; ssRNA
How it was run: (§1)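 Pumilio-1 PUF domain libraries, randomized (NNK) at the three base-contacting residues of each repeat, were co-expressed with matching RNA elements from a centromeric plasmid in strain YBZ-1 (LexA–MS2 coat fusion, HIS3 reporter). Transformants were plated on SC-Leu (input) and SC-Leu-His + 0.5 mM 3-AT (selection) for four days, and repeat regions were PCR-amplified and Illumina-sequenced. The interaction score is the log2 change in variant frequency from input to selection, with pseudocount 1 where absent.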

Sequence of PUM1 PUF domain R4-TPG (Q14671 828-1176 N971T/H972P/Q975G): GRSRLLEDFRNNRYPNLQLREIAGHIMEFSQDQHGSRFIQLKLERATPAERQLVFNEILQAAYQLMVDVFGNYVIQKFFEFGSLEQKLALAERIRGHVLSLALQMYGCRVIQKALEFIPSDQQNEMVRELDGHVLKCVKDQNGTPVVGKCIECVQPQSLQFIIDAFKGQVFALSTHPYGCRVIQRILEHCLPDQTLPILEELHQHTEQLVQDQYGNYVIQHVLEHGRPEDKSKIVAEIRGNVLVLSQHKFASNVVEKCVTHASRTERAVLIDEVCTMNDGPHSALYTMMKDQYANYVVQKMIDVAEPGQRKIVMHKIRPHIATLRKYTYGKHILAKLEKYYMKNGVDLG

Row | Sequence | binding signal
1 | GGCUAGAACUAGUGGAUCCCCCGGCGCCCGGCGGCUCGAGCCCGGGUAAGUGUACAUAGUCUGCAUGCCGCCGGGCGCCAUGCCUGCAGGUCGACUCUAGAAAACAUG | 3.87 log2 enrichment (interaction score)
2 | GGCUAGAACUAGUGGAUCCCCCGGCGCCCGGCGGCUCGAGCCCGGGUAAGUGUAAAUAGUCUGCAUGCCGCCGGGCGCCAUGCCUGCAGGUCGACUCUAGAAAACAUG | 3.31 log2 enrichment (interaction score)
3 | GGCUAGAACUAGUGGAUCCCCCGGCGCCCGGCGGCUCGAGCCCGGGUAAGUGUAUAUAGUCUGCAUGCCGCCGGGCGCCAUGCCUGCAGGUCGACUCUAGAAAACAUG | 4.15 log2 enrichment (interaction score)

target: PUM1 PUF domain R1-RCS (Homo sapiens, UniProt Q14671 828-1176, S863R;R864C;Q867S); test: as above; conditions: tags: N-Gal4 AD-HA kept; label: inside an RPR1-promoter hybrid RNA with tandem MS2 sites; ssRNA
How it was run: as §1

Sequence of PUM1 PUF domain R1-RCS (Q14671 828-1176 S863R/R864C/Q867S): as the sequence (Q14671 828-1176 N971T/H972P/Q975G) above, with S36R, R37C, Q40S, T144N, P145H, G148Q counted along it

Row | Sequence | binding signal
4 | GGCUAGAACUAGUGGAUCCCCCGGCGCCCGGCGGCUCGAGCCCGGGUAAGUGUAAAUCGUCUGCAUGCCGCCGGGCGCCAUGCCUGCAGGUCGACUCUAGAAAACAUG | 3.49 log2 enrichment (interaction score)
5 | GGCUAGAACUAGUGGAUCCCCCGGCGCCCGGCGGCUCGAGCCCGGGUAAGUGUAAAUUGUCUGCAUGCCGCCGGGCGCCAUGCCUGCAGGUCGACUCUAGAAAACAUG | 3.23 log2 enrichment (interaction score)
6 | GGCUAGAACUAGUGGAUCCCCCGGCGCCCGGCGGCUCGAGCCCGGGUAAGUGUAAAUGGUCUGCAUGCCGCCGGGCGCCAUGCCUGCAGGUCGACUCUAGAAAACAUG | 1.75 log2 enrichment (interaction score)

Source: publication PMC8384837, “Expanding the binding specificity for RNA recognition by a PUF domain”
